The text below walks through data of PubChem BioAssay.

Records with an inconclusive call do not appear. Activity calls are given as the source filed them.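 Rule for the calls, unless noted: active = differentiation response of at least 50%, scaled between solvent and reference control, from cells with both markers; inactive = the rest.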

Test [1] can be described thus: yeast TOR pathway RPL19A-GFP modulators, primary screen, cell-based, S. cerevisiae, multiplex flow cytometry (AID 1862; in the data active = percent of DMSO control GFP below about 86%;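 note: lower values mimic rapamycin by blocking the RPL19A rise seen in DMSO cells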). The following applies: S. cerevisiae RPL19A-GFP strain, flow cytometry fluorescence, 3 h; at 10 µM; stronger effect = lower value.
A short description of test [2]: modulators of MEP2-GFP levels in yeast, primary screen, S. cerevisiae, multiplex flow cytometry (AID 1867;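 active = GFP response, as percent of the DMSO control, above the screen-wide mean plus 3 SD, about 139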;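 note: median GFP channel fluorescence of barcode-gated MEP2-GFP cells measured by flow cytometry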). The following applies: S. cerevisiae MEP2-GFP strain, 3 h, at 10 µM, stronger effect = higher value, 100% means same as DMSO wells. (A flow cytometer gives signals particle by particle.)
A short description of test [3]: modulators of CIT2-GFP expression in yeast, primary screen, S. cerevisiae, GFP fusion, multiplex flow cytometry (AID 1870;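 active = percent response above a set limit, the screen-wide mean plus 3 SD, cut at about 130% in these data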;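 note: barcoded CIT2-GFP strain pooled with four other GFP strains with rapamycin as positive control; median GFP fluorescence per well over plate mean of DMSO wells so 100% = DMSO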). The note with it: 3 h, at 10 µM, stronger effect = higher value.
A short description of test [4]: modulators of LAP4-GFP expression in yeast, primary screen, S. cerevisiae, multiplex flow cytometry (AID 1873;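 active = GFP signal, as percent of the solvent control, above the screen mean plus 3 SD, about 149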). The following applies: 3 h, at 10 µM, stronger effect = higher value.
Test [5] is described as follows: modulators of AGP1-GFP expression in yeast TOR pathway, primary screen, cell-based, multiplex flow cytometry, S. cerevisiae (AID 1887;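 active = GFP signal above the screen-wide mean plus 3 SD, that is over about 124.5% of the solvent control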;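 note: AGP1-GFP fusion strain of S. cerevisiae within a five-strain barcoded multiplex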). The note with it: 3 h, at 10 µM, stronger effect = higher value.
The nature of test [6]: inhibitors of CD8+ T cell-vesicle binding, pilot screen, LFA-1/ICAM-1 modulator project, MLPCN validation set, flow cytometry (AID 2523;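 active = response below a set limit, under 55% cells CD8-positive and vesicle-bound, and CD8 cells' 90th-percentile brightness under 279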;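 for vesicle binding response: mean PE anti-B7-1 fluorescence of CD8+ cells relative to row control; 100% = QL9-loaded vesicles with DMSO vehicle in the same plate row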). The following applies: 2C mouse CD8+ T cells, at 7 µM, stronger effect = lower value; double positive events: measured here: CD8+/vesicle+ event percentage.
The target in test [7] is Integrin beta-1 (Homo sapiens) + Integrin alpha-4 (Homo sapiens) (UniProt P13612+P05556). Nature of the test: inhibition of HUTS-21 binding to VLA-4, pilot screen, VLA-4 allosteric modulator project, U937 cells, HUTS-21 mAb, flow cytometry, validation set (AID 2674;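 active = inhibition above 50%, about 3 SD of the validation set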;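 note: antibody binding induced by the VLA-4 ligand LDV present at three times its Kd; 0% = LDV ligand with antibody and no compound and 100% = antibody without LDV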). The note with it: HUTS-21 LIBS mAb binding, at 6.7 µM, stronger effect = higher value, binding induced by LDV ligand.

Test [8] is described as follows: superoxide lowering in aged yeast cells, pilot screen, validation compound set (AID 2706;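 active = superoxide response below 65% of plate, a cut near 3 SD across the whole screen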;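 note: yeast exposed to compound for one week at 30 degrees C before staining; 100% = mean of all compound wells on the same plate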). The following applies: S. cerevisiae aging, superoxide DHE fluorescence; at 10 µM; stronger effect = lower value.
Test [9] addresses Beta-adrenergic receptor kinase 1 (Homo sapiens) (UniProt P25098). Nature of the test: GRK2 binders displacing RNA aptamer, biochemical, validation, human GRK2, bead flow cytometry (AID 488806;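 active = aptamer binding inhibition above 30%, about 3 SD of noise from non-fluorescent compounds; inactive = inhibition at or below 30%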). The note with it: bead-bound GRK2, FAM-aptamer displacement, at 10 µM, stronger effect = higher value.
The target of test [10] is Beta-2 adrenergic receptor (Homo sapiens) (UniProt P07550). Description: beta2AR agonists driving receptor internalization, pilot screen, cell-based, FAP fluorogen, flow cytometry, validation set (AID 504459;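 active = percent response above 42, roughly 3 SD of non-fluorescent test compounds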;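 note: agonist-driven loss of surface beta2AR via internalization measured by FAP dye flow cytometry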). The following applies: Am2.2-beta2AR cells, FAP surface receptor flow cytometry; at 10 µM; stronger effect = higher value.
The target in test [11] is AP-2 complex subunit beta (Homo sapiens) (UniProt P63010). Description: inhibitors of arrestin peptide binding to AP2, pilot screen, biochemical, validation set, GST-AP2 beads, flow cytometry (AID 504541;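 active = inhibition above 54%, about 3 SD of non-fluorescent compounds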;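 note: AP2 carries R879A mutation and is captured from E. coli lysate; bead-bound FITC arrestin peptide fluorescence measuring arrestin peptide binding to AP2; 0% = DMSO wells and 100% = excess unlabeled arrestin peptide control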). The following applies: FITC arrestin peptide, at 10 µM, stronger effect = higher value, AP2 beta2 appendage fragment, R879A mutant.
Test [12] can be described thus: yeast V-ATPase proton transport modulators, S. cerevisiae, pHLuorin, HTS validation (AID 504600; in the data active = response above about 15%;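 note: plate controls were DMSO for no effect and reference compound for full effect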). The note with it: S. cerevisiae pHLuorin cytosolic pH, at 10 µM, stronger effect = higher value.
The test system of test [13] is anti-desmoglein-3 scFv antibody binding to human DSG3. Description: inhibitors of anti-DSG3 scFv binding to DSG3, pilot screen, biochemical, validation compound set, bead-based, flow cytometry (AID 588368;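 active = binding below the plate cutoff, the plate median minus 3 SD, with a reading above zero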;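 note: signal is the median channel fluorescence of bead-bound GFP antibody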). The following applies: Protein G beads, DSG3-Fc, scFv-GFP binding, at 10 µM, stronger effect = lower value.
Test [14] can be described thus: inhibitors of fungal efflux pumps CDR1, CDR2, MDR1, pilot screen, validation compound set, multiplex, phenotypic (AID 588506;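 active = efflux inhibition above 0.42, the validation set average plus 4 SD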;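 note: Nile Red retained in cells so higher fluorescence means more efflux inhibition; 0 = negative control wells and 1 = enniatin B 25 µM full block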). The note with it: S. cerevisiae pump-expressing triplex, Nile Red efflux flow cytometry; at 10 µM; stronger effect = higher value; the pumps come from Candida albicans.
The target in test [15] is ATP-binding cassette sub-family B member 6 (Homo sapiens) (UniProt Q9NP58). Nature of the test: ABCB6 transporter inhibitors, pilot screen, K562-ABCB6 cells, flow cytometry, validation set (AID 588550;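 active = inhibition above the screen-wide mean plus 3 SD, about 51%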;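 note: 0% = DMSO wells and 100% = benzethonium chloride 70 µM positive control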). The note with it: K562-ABCB6 porphyrin accumulation, 1 h, at 10 µM, stronger effect = higher value.
Test [16] is described as follows: promoters of myeloid differentiation in arrested cells, primary screen, cell-based, GFP/MAC1 double positive, flow cytometry, validation set (AID 588685).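 Note: compound exposure lasts four days before antibody staining and flow analysis; 0% = DMSO wells and 100% = 5 µM fulvestrant positive control.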 The following applies: ER-HoxA9 marrow cells, stronger effect = higher value, normalized: vehicle 0, fulvestrant 100.

Beta-2 adrenergic receptor (Homo sapiens), sequence (P07550 whole entry, looked up): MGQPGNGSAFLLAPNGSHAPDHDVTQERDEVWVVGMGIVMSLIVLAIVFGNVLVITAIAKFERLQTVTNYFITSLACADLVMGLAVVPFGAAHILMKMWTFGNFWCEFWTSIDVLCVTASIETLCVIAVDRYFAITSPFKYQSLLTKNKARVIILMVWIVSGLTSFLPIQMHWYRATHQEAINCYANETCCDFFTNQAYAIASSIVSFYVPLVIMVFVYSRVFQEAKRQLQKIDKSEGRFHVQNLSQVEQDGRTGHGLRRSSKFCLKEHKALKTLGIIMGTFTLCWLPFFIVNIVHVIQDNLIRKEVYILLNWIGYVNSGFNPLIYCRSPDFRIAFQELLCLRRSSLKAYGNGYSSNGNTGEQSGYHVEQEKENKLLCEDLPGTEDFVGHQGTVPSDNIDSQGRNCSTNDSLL
Beta-adrenergic receptor kinase 1 (Homo sapiens), sequence (P25098 whole entry, looked up): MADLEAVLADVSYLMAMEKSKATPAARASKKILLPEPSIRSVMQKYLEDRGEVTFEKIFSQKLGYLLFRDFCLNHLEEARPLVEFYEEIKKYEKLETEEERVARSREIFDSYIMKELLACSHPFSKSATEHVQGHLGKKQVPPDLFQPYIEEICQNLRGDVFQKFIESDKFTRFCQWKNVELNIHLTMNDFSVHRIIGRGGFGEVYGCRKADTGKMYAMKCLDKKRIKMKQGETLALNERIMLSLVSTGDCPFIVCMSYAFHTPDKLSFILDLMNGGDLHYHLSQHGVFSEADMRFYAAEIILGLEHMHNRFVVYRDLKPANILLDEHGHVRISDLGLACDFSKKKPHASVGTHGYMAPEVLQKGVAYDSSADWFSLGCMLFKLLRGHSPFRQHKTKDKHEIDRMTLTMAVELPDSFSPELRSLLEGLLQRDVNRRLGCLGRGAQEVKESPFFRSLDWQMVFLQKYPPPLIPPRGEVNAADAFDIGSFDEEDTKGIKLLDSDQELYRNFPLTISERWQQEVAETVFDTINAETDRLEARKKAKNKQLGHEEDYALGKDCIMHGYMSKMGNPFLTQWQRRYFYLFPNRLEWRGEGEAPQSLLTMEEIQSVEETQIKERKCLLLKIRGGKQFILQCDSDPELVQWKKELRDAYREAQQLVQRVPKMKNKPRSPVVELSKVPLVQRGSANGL
AP-2 complex subunit beta (Homo sapiens), sequence (P63010 whole entry, looked up, the tested form may be a part, one chain of several): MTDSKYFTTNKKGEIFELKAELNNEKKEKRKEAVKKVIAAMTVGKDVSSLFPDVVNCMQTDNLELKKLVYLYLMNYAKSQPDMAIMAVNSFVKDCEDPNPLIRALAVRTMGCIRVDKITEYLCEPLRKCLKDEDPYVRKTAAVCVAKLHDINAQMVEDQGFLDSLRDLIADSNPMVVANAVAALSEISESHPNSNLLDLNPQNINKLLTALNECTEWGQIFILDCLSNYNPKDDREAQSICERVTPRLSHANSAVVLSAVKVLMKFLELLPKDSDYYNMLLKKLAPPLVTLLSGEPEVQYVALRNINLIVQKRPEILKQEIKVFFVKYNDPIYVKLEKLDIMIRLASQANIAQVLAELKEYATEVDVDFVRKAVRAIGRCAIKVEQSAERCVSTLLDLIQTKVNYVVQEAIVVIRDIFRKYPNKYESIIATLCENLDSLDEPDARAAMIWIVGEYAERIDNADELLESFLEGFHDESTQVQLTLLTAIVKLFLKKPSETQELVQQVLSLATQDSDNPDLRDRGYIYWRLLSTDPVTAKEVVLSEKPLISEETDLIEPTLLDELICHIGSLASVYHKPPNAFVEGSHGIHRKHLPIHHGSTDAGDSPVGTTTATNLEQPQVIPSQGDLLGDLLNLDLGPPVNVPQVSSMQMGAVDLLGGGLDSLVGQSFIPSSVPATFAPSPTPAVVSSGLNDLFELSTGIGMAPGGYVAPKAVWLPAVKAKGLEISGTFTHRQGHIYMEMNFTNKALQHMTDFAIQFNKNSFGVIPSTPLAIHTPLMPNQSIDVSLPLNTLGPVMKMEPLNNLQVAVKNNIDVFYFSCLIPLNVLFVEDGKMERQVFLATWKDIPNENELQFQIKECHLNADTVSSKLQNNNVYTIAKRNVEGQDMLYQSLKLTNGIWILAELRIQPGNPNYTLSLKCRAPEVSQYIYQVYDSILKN
Integrin beta-1 (Homo sapiens) + Integrin alpha-4 (Homo sapiens), sequence (P05556 whole entry, looked up): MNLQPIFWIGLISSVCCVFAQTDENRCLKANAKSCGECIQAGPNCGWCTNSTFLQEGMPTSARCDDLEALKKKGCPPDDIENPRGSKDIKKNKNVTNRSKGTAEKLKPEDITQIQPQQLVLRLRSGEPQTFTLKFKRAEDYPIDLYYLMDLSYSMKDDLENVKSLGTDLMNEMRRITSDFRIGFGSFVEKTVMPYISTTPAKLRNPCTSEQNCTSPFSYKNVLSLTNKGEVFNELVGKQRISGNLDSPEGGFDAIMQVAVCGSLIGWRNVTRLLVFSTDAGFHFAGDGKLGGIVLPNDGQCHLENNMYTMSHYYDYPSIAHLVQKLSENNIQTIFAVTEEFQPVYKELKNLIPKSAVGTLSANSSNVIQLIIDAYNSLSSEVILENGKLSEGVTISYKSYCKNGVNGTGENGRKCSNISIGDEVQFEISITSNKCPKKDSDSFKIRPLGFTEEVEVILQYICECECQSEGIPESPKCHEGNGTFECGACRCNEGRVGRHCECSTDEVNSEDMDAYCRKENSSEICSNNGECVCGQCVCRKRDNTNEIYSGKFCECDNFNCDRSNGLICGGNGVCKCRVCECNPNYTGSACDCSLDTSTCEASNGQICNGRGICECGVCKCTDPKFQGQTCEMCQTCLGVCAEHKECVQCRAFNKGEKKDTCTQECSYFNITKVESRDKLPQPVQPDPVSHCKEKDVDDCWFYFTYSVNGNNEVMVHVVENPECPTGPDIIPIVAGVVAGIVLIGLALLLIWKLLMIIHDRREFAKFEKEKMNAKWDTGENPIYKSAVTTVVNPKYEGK
Integrin beta-1 (Homo sapiens) + Integrin alpha-4 (Homo sapiens), sequence (P13612 whole entry, looked up): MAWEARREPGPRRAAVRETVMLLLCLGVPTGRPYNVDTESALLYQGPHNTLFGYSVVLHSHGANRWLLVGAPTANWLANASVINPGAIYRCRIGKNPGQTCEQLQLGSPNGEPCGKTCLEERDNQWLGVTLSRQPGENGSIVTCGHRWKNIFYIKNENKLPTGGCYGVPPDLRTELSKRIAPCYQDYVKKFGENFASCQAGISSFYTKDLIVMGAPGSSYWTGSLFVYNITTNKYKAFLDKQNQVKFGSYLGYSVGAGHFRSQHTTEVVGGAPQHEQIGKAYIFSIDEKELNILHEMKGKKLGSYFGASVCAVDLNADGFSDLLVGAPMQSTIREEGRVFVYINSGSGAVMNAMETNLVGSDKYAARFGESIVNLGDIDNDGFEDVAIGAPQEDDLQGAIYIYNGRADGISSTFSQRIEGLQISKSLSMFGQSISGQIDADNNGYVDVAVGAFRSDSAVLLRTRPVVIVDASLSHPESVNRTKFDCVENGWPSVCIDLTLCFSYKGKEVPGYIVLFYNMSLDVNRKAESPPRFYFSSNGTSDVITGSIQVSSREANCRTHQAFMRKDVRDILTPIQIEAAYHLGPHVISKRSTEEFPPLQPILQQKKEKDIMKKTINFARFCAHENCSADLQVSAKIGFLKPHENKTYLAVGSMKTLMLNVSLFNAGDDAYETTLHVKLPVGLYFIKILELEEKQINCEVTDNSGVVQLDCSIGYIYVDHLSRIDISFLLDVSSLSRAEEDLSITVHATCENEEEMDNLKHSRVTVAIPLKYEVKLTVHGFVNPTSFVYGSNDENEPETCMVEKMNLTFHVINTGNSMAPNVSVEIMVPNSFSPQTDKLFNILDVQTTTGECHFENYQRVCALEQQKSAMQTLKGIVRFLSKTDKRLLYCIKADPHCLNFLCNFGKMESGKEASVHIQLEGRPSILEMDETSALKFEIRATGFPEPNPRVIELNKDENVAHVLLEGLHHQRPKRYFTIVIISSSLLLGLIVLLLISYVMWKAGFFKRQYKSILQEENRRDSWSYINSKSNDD
ATP-binding cassette sub-family B member 6 (Homo sapiens), sequence (Q9NP58 whole entry, looked up): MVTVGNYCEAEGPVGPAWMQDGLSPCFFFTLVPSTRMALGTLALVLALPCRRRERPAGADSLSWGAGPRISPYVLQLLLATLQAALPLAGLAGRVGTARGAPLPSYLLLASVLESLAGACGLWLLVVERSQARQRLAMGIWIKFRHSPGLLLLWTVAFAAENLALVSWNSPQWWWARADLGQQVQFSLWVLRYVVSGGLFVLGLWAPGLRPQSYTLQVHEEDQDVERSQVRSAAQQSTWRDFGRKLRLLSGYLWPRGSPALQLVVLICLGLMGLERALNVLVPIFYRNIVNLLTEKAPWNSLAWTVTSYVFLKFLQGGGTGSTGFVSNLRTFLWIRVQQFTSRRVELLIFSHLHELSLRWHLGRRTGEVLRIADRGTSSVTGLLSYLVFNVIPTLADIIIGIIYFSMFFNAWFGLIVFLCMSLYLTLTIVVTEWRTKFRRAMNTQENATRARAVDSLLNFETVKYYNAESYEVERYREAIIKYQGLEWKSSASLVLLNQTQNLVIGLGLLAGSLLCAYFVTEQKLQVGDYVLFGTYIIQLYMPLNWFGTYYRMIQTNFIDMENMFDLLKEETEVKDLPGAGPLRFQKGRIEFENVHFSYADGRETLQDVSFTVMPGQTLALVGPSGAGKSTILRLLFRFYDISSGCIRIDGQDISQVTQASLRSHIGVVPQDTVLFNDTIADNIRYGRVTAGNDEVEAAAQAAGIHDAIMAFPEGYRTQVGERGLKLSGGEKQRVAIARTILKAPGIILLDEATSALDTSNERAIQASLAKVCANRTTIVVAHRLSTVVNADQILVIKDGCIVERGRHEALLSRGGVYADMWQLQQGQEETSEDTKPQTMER

Regarding `CC(C)CN1CCN(Cc2ccc3ncccc3c2)CC1CCO` (stereo not given), the percent of DMSO control GFP in test [1] is 103% (inactive). The figures for the GFP response vs DMSO in [2] and in test [4] were 96.2% (inactive) and 84.8% (inactive), respectively. Besides, in test [3], the percent response of DMSO control was 118% (inactive). In addition, the GFP response, % of DMSO in test [5] is 103% (inactive). For the same compound, the double positive events in [6] turned out to be 62%. For the same compound, the vesicle binding response in [6] is 290% (inactive). In addition, the figures for the inhibition in test [7], in [11] and in [15] were 4.73% (inactive), -6.16% (inactive) and -9% (inactive), respectively. Further, the superoxide response (% of plate) in [8] was 95% (inactive). Besides, in test [9], the aptamer binding inhibition was -1% (inactive). In addition, the response in test [10] was -8.31% (inactive); in [12] it was 1.7% (inactive). Besides, the binding (% of control) in test [13] was 103% (inactive). In addition, in [14], the efflux inhibition (fraction of control) was 0.24 (inactive). Further, the differentiation response in test [16] was 6.11% (inactive).
With `COc1ccc2c(c1OC)C(=O)OC2C1c2c(cc3c(c2OC)OCO3)CCN1C` (stereo not given), the percent of DMSO control GFP in test [1] is 97.8% (inactive). Also, the GFP response vs DMSO in test [2] is 100% (inactive); in test [4], 91.4% (inactive). Besides, the percent response of DMSO control in test [3] was 104% (inactive). In test [5], the GFP response, % of DMSO is 95.7% (inactive). The compound further came in with a double positive events in test [6] of 60.2%. Further, the vesicle binding response in test [6] was 230% (inactive). Moreover, the inhibition (as a rule, the drop in the measured response relative to a control, in per cent) in test [7] is 11% (inactive); in test [11], -5.89% (inactive); in test [15] it was -1% (inactive). Also, the superoxide response (% of plate) in test [8] was 92.5% (inactive). Moreover, the aptamer binding inhibition in [9] was 5% (inactive). The values for the response in [10] and in test [12] were -9.24% (inactive) and -1.48% (inactive), respectively. Further, the binding (% of control) in test [13] is 96.4% (inactive). For the same compound, the efflux inhibition (fraction of control) in [14] was -0.29 (inactive). Besides, in [16], the differentiation response was -2.69% (inactive).
For `O=C(c1ccc(Cl)cc1)C1CCCN(Cc2ccc(Oc3ncccn3)cc2)C1` (stereo not given), in test [1], the percent of DMSO control GFP was 108% (inactive). In addition, the figures for the GFP response vs DMSO in [2] and in [4] were 104% (inactive) and 87.2% (inactive), respectively. The percent response of DMSO control in test [3] was 106% (inactive). Besides, the GFP response, % of DMSO in test [5] was 96.5% (inactive). Further, the double positive events in test [6] was 65.7%. The vesicle binding response in [6] is 227% (inactive). The inhibition in test [7] is 24.4% (inactive); in test [11] it was -1.25% (inactive); in test [15], 21% (inactive). For the same compound, the superoxide response (% of plate) in test [8] was 93.5% (inactive). In [9], the aptamer binding inhibition is 2% (inactive). The response in test [10] is -3.98% (inactive); in test [12] it was 2.78% (inactive). Further, the binding (% of control) in [13] was 106% (inactive). The efflux inhibition (fraction of control) in test [14] was -0.12 (inactive). In addition, the differentiation response in [16] is -6.03% (inactive).
As to `N/C(=N\OC(=O)c1ccc(Br)o1)c1ccccn1`, the percent of DMSO control GFP in test [1] is 101% (inactive). The GFP response vs DMSO was 102% (inactive) in test [2] and 124% (inactive) in test [4]. Moreover, the percent response of DMSO control in test [3] is 95.1% (inactive). For the same compound, the GFP response, % of DMSO in [5] is 96.9% (inactive). The double positive events in [6] amounted to 67.8%. Moreover, the vesicle binding response in test [6] was 232% (inactive). Besides, the inhibition is 17.6% (inactive) in test [7], 2.47% (inactive) in test [11] and 6% (inactive) in test [15]. Further, the superoxide response (% of plate) in test [8] was 117% (inactive). Also, in test [9], the aptamer binding inhibition is 3% (inactive). Also, the response is -28.6% (inactive) in test [10] and 5.72% (inactive) in test [12]. Also, the binding (% of control) in [13] was 98.7% (inactive). Moreover, the efflux inhibition (fraction of control) in test [14] was -0.04 (inactive). In addition, the differentiation response in test [16] is 5.85% (inactive).
For `Cc1ccc(/C(=C\CN2CCCC2)c2ccccn2)cc1`, the percent of DMSO control GFP in [1] was 107% (inactive). Further, the GFP response vs DMSO is 104% (inactive) in test [2] and 88.2% (inactive) in [4]. Moreover, in test [3], the percent response of DMSO control was 108% (inactive). Besides, the GFP response, % of DMSO in test [5] is 100% (inactive). Also, in test [6], the double positive events was determined as 57.7%. For the same compound, in test [6], the vesicle binding response is 146% (inactive). The values for the inhibition in test [7], in [11] and in test [15] were 12.3% (inactive), -9.23% (inactive) and -16% (inactive), respectively. In test [8], the superoxide response (% of plate) is 106% (inactive). Further, the aptamer binding inhibition in test [9] was 1% (inactive). Moreover, the response in test [10] is 7.2% (inactive); in test [12], 0.97% (inactive). Also, the binding (% of control) in test [13] is 108% (inactive). Moreover, the efflux inhibition (fraction of control) in [14] is 0.01 (inactive). Further, the differentiation response in test [16] was -19.2% (inactive).
